In the supplement of paper PMC6555819:

Experiments:
Test in all cases: PBM binding z-score (relative to random genomic background probes); higher = stronger binding; sequences stand for … in GC…GCGATTGACAGCGTAGAATGAAGG
[1] = tested on: FXR:RXRa (NR concentration 270 nM, RXRa partner concentration 90 nM)
Outline: (§1)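 Binding z-scores take random background probes as their reference. They come from custom Agilent 4×180K protein-binding microarrays incubated 1 h with ligand-free nuclear receptor dimers, with antibodies against each partner (one per run) detecting binding. Scanned fluorescence was regression-normalized.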

[2] = tested on: LXRa:RXRa (NR concentration 270 nM, RXRa partner concentration 90 nM)
Outline: as §1

[3] = tested on: LXRa homodimer (NR concentration 270 nM)
Outline: as §1

[4] = tested on: LXRb:RXRa (NR concentration 270 nM, RXRa partner concentration 90 nM)
Outline: as §1

[5] = tested on: LXRb homodimer (NR concentration 270 nM)
Outline: as §1

[6] = tested on: PPARa:RXRa (NR concentration 270 nM, RXRa partner concentration 90 nM)
Outline: as §1

[7] = tested on: PPARg:RXRa (NR concentration 180 nM, RXRa partner concentration 90 nM)
Outline: as §1

[8] = tested on: PPARg:RXRa 270nM:90nM, anti-RXR (NR concentration 270 nM, RXRa partner concentration 90 nM)
Outline: as §1

[9] = tested on: PPARg:RXRa 30nM:10nM, anti-RXR (NR concentration 30 nM, RXRa partner concentration 10 nM)
Outline: as §1

[10] = tested on: PPARg:RXRa 90nM:30nM, anti-RXR (NR concentration 90 nM, RXRa partner concentration 30 nM)
Outline: as §1

[11] = tested on: PPARg:RXRa DBDmut IVT, anti-RXR (DBD mutation: RXRa K156A/R161A, NR concentration 270 nM, RXRa partner concentration 90 nM)
Outline: as §1

[12] = tested on: PPARg:RXRa IVT, anti-PPARg (NR concentration 270 nM, RXRa partner concentration 90 nM)
Outline: as §1

[13] = tested on: PPARg DBDmut:RXRa IVT, anti-PPARg (DBD mutation: PPARg1 K132A/R137A, NR concentration 270 nM, RXRa partner concentration 90 nM)
Outline: as §1

[14] = tested on: PPARg DBDmut IVT, anti-PPARg (DBD mutation: PPARg1 K132A/R137A, NR concentration 270 nM)
Outline: as §1

[15] = tested on: PPARg homodimer (NR concentration 180 nM)
Outline: as §1

[16] = tested on: PXR:RXRa (NR concentration 270 nM, RXRa partner concentration 90 nM)
Outline: as §1

[17] = tested on: PXR homodimer (NR concentration 270 nM)
Outline: as §1

[18] = tested on: RARa:RXR (NR concentration 270 nM, RXRa partner concentration 90 nM)
Outline: as §1

[19] = tested on: RARa homodimer (NR concentration 270 nM)
Outline: as §1

[20] = tested on: RARb:RXRa (NR concentration 270 nM, RXRa partner concentration 90 nM)
Outline: as §1

Sequence	PBM binding z-score [1]	PBM binding z-score [2]	PBM binding z-score [3]	PBM binding z-score [4]	PBM binding z-score [5]	PBM binding z-score [6]	PBM binding z-score [7]	PBM binding z-score [8]	PBM binding z-score [9]	PBM binding z-score [10]	PBM binding z-score [11]	PBM binding z-score [12]	PBM binding z-score [13]	PBM binding z-score [14]	PBM binding z-score [15]	PBM binding z-score [16]	PBM binding z-score [17]	PBM binding z-score [18]	PBM binding z-score [19]	PBM binding z-score [20]
TCTTGTAGATCAAAGGTTATGAAAGCCGAAGCCT	1.67	2.16	0.00882	2.21	0.156	4.58	7.9	7.7	7.23	8.56	2.32	3.32	0.577	0.452	1.12	1.88	0.0149	3.07	-0.114	1.79
CCGACTGGGGCAAAGGTAACCATACTCAGTACGA	0.167	0.164	-0.55	0.446	-1.32	4.5	8.83	7.71	7.84	8.13	4.95	5.05	-0.085	-0.917	0.706	0.067	-0.401	1.14	-0.0329	0.906
TCTCGGACGACACGAAGGTCAGAGCTTTCCAGAG	1.58	0.965	-0.0974	1.17	-0.374	1.96	0.474	1.77	2.37	2.15	1.39	0.576	-1.3	-0.777	1.07	1.61	-0.245	1.95	0.13	2.8
CCTATTAGTTGACCATAAGGGCAACAGAAGCTCG	0.832	0.536	0.381	0.601	0.473	0.814	0.639	0.432	0.111	0.284	0.409	0.628	-0.0621	0.417	1.95	0.896	0.847	1.15	1.6	1.42
CCAGACAGGTGAGAAGGTAACGCAGCCTCGATTA	-0.0305	0.0782	-0.18	0.115	-0.496	0.743	0.809	0.998	-0.268	0.809	1.37	0.83	-0.151	-0.199	0.904	0.0317	0.012	0.312	0.438	0.806
TCGAGTAGGTTACCAATGGGGCATTGAGCTTTCT	0.162	1.38	-0.99	0.479	-1.11	0.992	0.256	1.26	1.03	1.16	3.4	2.69	-0.293	-0.233	-0.0976	0.039	-0.707	0.00376	-0.988	0.917
ATATGTAGGTTAGGTGGGGTCATTCAGACTAGGC	5.01	6.16	3.73	5.37	2.74	5.23	5.59	5.49	2.48	4.67	6.72	5.87	2.01	3.16	2.99	6.47	4.9	6.09	1.79	2.98
AGAATGAGGTTATTAGGATCAGGGAATTGCGGTC	2.04	1.69	0.286	1.38	0.314	2.79	2.39	2.69	0.762	1.59	3.64	3.55	0.306	0.466	1.24	1.38	0.752	1.57	1.06	1.53
CCTTACGGGTCACGAGGTTATAGCACGACGAGCG	6.74	4.6	0.401	4.02	-0.321	5.94	7.45	6.6	3.13	5.31	3.98	5.69	1.85	0.701	2.37	4.46	0.418	5.47	0.688	4.62
CCTACTGGGCCAAGGTCGTTGATCAGTCAAAGCA	0.16	0.0412	-0.352	0.25	-0.992	1.56	1.7	2.33	0.177	1.6	3.4	3.41	-1.53	-1.31	-0.148	0.637	0.241	0.405	-0.549	1.09
TCTACAGGGTCAAAGGCCAGAGTACGAATGTCGA	7.34	4.67	0.313	4.11	0.605	5.99	7.62	7.12	5.3	6.93	2.69	4.11	0.545	0.757	1.6	4.1	0.202	5.76	0.385	4.29
CCTAGCAGGCCAGGGTCACTAAAGCATTTCGCTT	1.78	1.59	-0.472	1.78	-1.37	3.06	0.442	1.2	-0.365	0.422	0.051	0.519	-1.03	-1.22	0.403	2.21	-0.725	2.96	-0.568	2.35
GCGCCTGGGGCATCAGCAGGTTACCATAACTTAA	-0.344	-0.299	-0.446	0.294	-1.19	0.454	0.0238	-0.488	-0.952	-0.927	-0.452	-0.359	-1.03	-1.67	-0.0775	0.0887	-0.879	0.514	-1.02	0.937
AGAACAAGGGCAATGAGTTGATAGCACGGGTGGC	0.13	0.0784	-0.454	0.0189	0.008	0.573	1.26	0.0922	-0.195	-0.176	2.52	1.75	0.287	-0.527	0.058	0.978	4.14	0.000148	-0.325	2.2
CTCGAAAGGTCGTGCTCAGGTGAGTCTACCAAAC	4.93	3.85	0.251	3	0.082	4.65	2.04	3.85	0.42	2.48	1.08	1.81	-0.131	-0.101	1.24	3.07	0.183	3.94	-0.14	3.86
TTACCAAGGTGAGCTGAGGGCGTTGATCCAACTC	0.29	-0.133	-0.543	-0.27	-1.16	0.372	-0.203	-0.041	-0.278	-0.0993	1.02	1.45	0.0128	-0.0146	-0.525	3.08	-0.168	1.11	-0.757	1.1
TCTAGTTGGTCAAAGCTCACACACTCGAAATGCG	0.576	0.551	0.233	0.661	0.421	1.58	2.21	4.31	3.89	4.23	2.36	1.86	0.492	0.777	1.1	0.532	-0.0371	0.758	0.56	1.01
CCGTCTGGGGCATAAGGTTACCATAAGCCAGCCC	0.562	2.1	-0.402	0.847	-1.32	1.78	1.29	2.07	0.233	1.54	1.52	1.84	-1.52	-1.72	0.475	0.566	-0.335	1.39	-0.41	1.84
TCTCGGAGGACATGAAAGGTCAGAGCTCGACATC	2.65	3.67	2.92	3.09	-0.221	3.34	1	2.68	2.8	2.61	2.04	1.1	-0.0886	-0.561	2.54	3.59	0.0503	3.72	0.458	3.99
GCTCCTAGGTCAGGTTGGTCAGCTAACGGGTACG	1.88	1.13	0.0623	1.09	0.0222	2.12	0.889	1.34	-0.42	0.479	3.08	2.33	0.131	-0.79	0.823	0.632	0.2	1.26	-0.173	3.58
CCTTACGGGTCACTCCAGGTTATAGGATCGGAGT	4.94	7.84	1.93	5.04	-0.0329	4.39	3.38	3.76	1.12	2.6	2.49	4	0.265	0.385	1.86	5.21	0.588	4.1	0.817	3.8
TCTCGGAGGACACGAAGGCCAGAGCTTTCCAGAG	0.413	-0.099	-0.863	-0.477	-0.953	0.156	-0.048	0.609	1.81	1.36	1.5	0.0169	-0.633	-1.61	-0.704	-0.278	-0.919	-0.235	-1.31	1.82
CCGACTGGGGCAGAAAGGTTACGATACCATCCGG	0.702	0.832	-0.247	1.01	-0.887	2.34	2.25	3.05	0.964	2.25	1.98	2.35	-0.302	-0.0493	1.17	1.39	-0.337	1.72	-0.00415	1.92
TCCTATAGGTAATACAGGTGAAAGTCGGCATCTA	0.774	0.986	-0.00145	0.839	0.103	1.84	0.918	1.91	3.2	2.41	2.84	2.12	0.665	0.687	0.164	0.43	-0.159	0.537	0.724	0.581
ACTATTAGTTGAGACGAGGGCAGCCGATAGGTTG	0.474	-0.24	-0.315	-0.195	0.184	-0.0872	0.689	-0.013	0.136	-0.0374	0.368	0.416	0.598	0.645	0.479	0.456	-0.0477	0.335	0.445	0.854
CCTACTGGGCCAAGGTCATTGAACAGTCAAAGCA	3.08	3.2	0.814	3	-0.34	4.19	4.25	4.55	1.68	3.73	3.68	4.69	-0.3	-0.825	1.5	3.32	0.99	3.5	-0.309	3.5
CCAACTAGGTCAAGAGGTCAAAGTCCGCTTCCCG	6.96	6.55	6.26	5.47	1.76	6.42	9.41	7.99	6.27	8.1	8.09	8.02	4.07	5.47	8.09	6.37	2.79	8.12	3.13	5.34
TTACCAAGGTGAAAGTCGTTGATCCCTCTGTAGA	0.729	0.757	-0.418	0.587	-0.747	2.1	0.615	1.61	0.371	1.12	1.87	2.87	0.179	0.266	-0.0514	0.456	-0.651	1.1	-0.221	1.67
TCTGCTAGGTCAACGATGGTTAGCTAATCTGCTA	3.1	2.08	-0.301	1.46	-0.085	3.09	2.34	3.09	1.82	2.54	4.04	4.11	0.206	0.0855	0.625	1.24	-0.803	2.11	-0.888	4.14
